# Results as given in PubChem BioAssay AID893 (National Center for Advancing Translational Sciences (NCATS), 2007).
# In all, about 75,000 compounds went through this assay and about 5,700 (7.6%) were called active. A call without a number means that no potency is given here. Roughly 7% stayed inconclusive and do not appear here. The sample as a whole holds a higher share of actives than the screen did. Unmarked numbers belong to inactive results. Calls come from the whole dose curve; as a rule, active = well fitted inhibition curve with a large enough effect; inconclusive = small, poorly fitted or top-dose-only effect; inactive = no such curve, though single readings can be large or run the other way.
# Target: 3-hydroxyacyl-CoA dehydrogenase type-2 (Homo sapiens) (UniProt Q99714)
# Experiment: qHTS Assay for Inhibitors of HSD17B4, hydroxysteroid (17-beta) dehydrogenase 4;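 note: the protocol describes HADH2 (HSD17B10) and not the HSD17B4 of the title; nearly all actives have a fitted effect of over 70% in size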
# Settings: recombinant HSD17B10, NADH fluorescence kinetic; series mostly up to 57.1 µM
# In short: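 Enzyme plus compound, 15 min room temperature; substrate mix added (NAD+ 1 mM, beta-hydroxybutyryl-CoA 90 uM final); plates read kinetically for NADH fluorescence. HADH2 was His-tagged, E. coli-derived, 20 nM.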
# Potency is the fitted concentration of half-maximal effect.
SMILES,Potency,"activity change, negative = inhibition"
Cc1cc(C(F)(F)F)nn1-c1nc(-c2ccco2)cc(C(F)(F)F)n1,31.6 µM (active),
O=C(C1CCN(CC2CCCCC2)CC1)N1CCCC1,inactive,
CC(C)(C)c1cc(C(=O)NCc2cccnc2)ccn1,inactive,
CCOC(=O)c1nnn(-c2nonc2OC)c1-c1ccccc1,inactive,
CC(C)[C@H](CO)Nc1nc(Nc2cc(N)cc(Cl)c2)c2ncn(C(C)C)c2n1,inactive,
O=c1cc(-c2ccccc2)[nH]c2nc(Cl)ccc12,7.94 µM (active),
CCOc1ccccc1N(CC(=O)Nc1ccccc1C(=O)OC)S(C)(=O)=O,inactive,
CNC(=O)c1c(NC(=O)c2ccc(S(=O)(=O)N3CCOCC3)cc2)sc2c1CCC2,inactive,
CC1OC2C(OC1C)N(S(C)(=O)=O)CCN2S(C)(=O)=O (stereo not given),inactive,
CC(=O)Oc1c2c(c3c(c1CC=C(C)C)O[C@@]14C(=CC5CC1C(C)(C)OC4(C/C=C(\C)C(=O)O)C5=O)C3=O)OC(C)(CCC=C(C)C)C=C2 (stereo not given in full),20 µM (active),
Cn1c(NC(=O)c2ccc3c(c2)OCO3)cc(=O)n(C)c1=O,inactive,
c1ccc(CSc2nnc(-c3ccco3)n2Cc2ccccc2)cc1,inactive,
CSc1sc(C)cc1C1C(C#N)=C(N)N(c2cccnc2)C2=C1C(=O)CCC2 (stereo not given),15.8 µM (active),
O=C(O)C1C2C=CC(C2)C1C(=O)N1CCN(CCO)CC1 (stereo not given),inactive,
Fc1ccc2nc(N3CCCCC3)sc2c1,inactive,
c1ccc(-c2cc(-c3nnc4sc(-c5ccccn5)nn34)[nH]n2)cc1,31.6 µM (active),
Cc1cc(C)cc(C#CC2C=CC(Oc3ccc(C4CCCC4)cc3)C(CO)O2)c1 (stereo not given),,4.3% [at 11.4 µM]
O=C(Oc1cccnc1)c1cc2ccccc2oc1=O,25.1 µM (active),
CC1OC(OCC2OC(Oc3c(-c4ccc(O)c(O)c4)oc4cc(O)cc(O)c4c3=O)C(O)C(O)C2O)[C@@H](O)C(O)C1O (stereo not given in full),inactive,
CCOC(=O)NCc1ccc2c(c1)OCO2,inactive,
c1coc(-c2nc3nc4ccccc4n3nc2-c2ccco2)c1,inactive,
N#Cc1cccc(CSc2nnc(CCCO)n2-c2ccccc2)c1,inactive,
COc1ccc(C2CC(=O)c3c(O)cc(OC4OC(COC5OC(C)C(O)C(O)C5O)C(O)C(O)C4O)cc3O2)cc1O (stereo not given),inactive,
Cn1c(C(=O)NCCCN2CCCCC2)cc2sccc21,inactive,
COc1cccc(N(CC(=O)Nc2cccc(N(C)S(C)(=O)=O)c2)S(C)(=O)=O)c1,inactive,
CC(C)C1N=C2c3ccccc3N=C(SCC(=O)c3ccc(O)c(O)c3)N2C1=O (stereo not given),inactive,
CC(C)CN1CCc2nc(-c3ccccc3)c3c(c2C1)COC(C)C3 (stereo not given),,-2.26% [at 11.4 µM]
COc1ccc(C2CC(c3ccccc3)Nc3ncnn32)cc1 (stereo not given),inactive,
Cc1c(C)c2c(c(C)c1O)CC[C@@](C)(CN1CCN(c3cc(N4CCCC4)nc(N4CCCC4)n3)CC1)O2,inactive,
COc1ccc(-c2nc(SCC(=O)N3CCOCC3)n[nH]2)cc1,inactive,
